# According to PubChem BioAssay (NCI):
# Several values for one entry are separate records, joined by “and”; a condition that tells them apart may be missing. Identical values can stand only once. About 83,000 compounds went through this panel and 20% of them were active in at least one assay; those are over-represented in the sample as a whole.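 For each line, cells grew in 96-well plates with the test compound present at a single concentration for 48 hours.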 A number with no mark means an inactive call. Activity calls are given as the source filed them. The calls were made as follows: active = growth percent below 10; inactive = the rest.
# System: SK-OV-3 ovarian
# Assay: NCI-60 one-dose screen, 48 h (100 = growth as untreated, 0 = no growth, -100 = all killed)
# Conditions: 10 µM unless noted
row,Compound,growth
1,CC12OC(CC(O)C1O)n1c3ccccc3c3c4c(c5c6ccccc6n2c5c31)C(=O)N(CCN1CCOCC1)C4=O (stereo not given),-8.93% (active)
2,Cc1c(O)c(O)cc2c3c(oc12)CC(c1ccc2c(c1)OCO2)CC3=O (stereo not given),85.4%
3,N#CC1=C(N)Oc2c(sc3c(Br)cccc23)C1c1ccccn1 (stereo not given),27.2%
4,COc1cc2nc3cc([N+](=O)[O-])ccc3c(NCCNCC(C)(C)O)c2cc1OC,17.8%
5,CCOc1ccccc1NC(=O)c1cc2ccccc2cc1O,81.3%

# System: IGROV1 ovarian
# Assay: as above
# Conditions: 10 µM unless noted
row,Compound,growth
1,CN1CCN(CCCN2c3ccccc3Sc3ccc(Cl)cc32)CC1,54.5%
2,O=C(c1cccc(Br)c1)N1CCN(c2ccnc3cc(Cl)ccc23)CC1,90.6%
3,N#CSc1c[nH]c2ccc(/C=C/C(=O)/C=C(/C=C/c3ccc4[nH]cc(SC#N)c4c3)OB(F)F)cc12,-55.5% (active)
4,COc1cc(Nc2nc3ccccc3cc2C(=O)Nc2ccc(F)c(F)c2)cc(OC)c1OC,30.8%
5,CCOC(=O)CC1CSC(c2cccc(Cl)c2)=N1 (stereo not given),113%
6,CC/C=C\C/C=C\C[C@H](O)C/C=C1/C(=O)C=C[C@@H]1C/C=C\CCCC(=O)OC,-28.9% (active)
7,CCCCCCNC(=O)Oc1ccc(/C(=C(/CC)Cc2ccccc2)c2ccc(OCCCN(C)C)cc2)cc1,68.1%
8,NC(N)=NC(N)=NCCCc1ccco1,99.8%
9,O=C(N=Nc1c(O)[nH]c2ccccc12)Nc1ccccc1Cl,65.3%
10,O=C(N/N=C/c1ccc(O)cc1O)c1cccc(Nc2ccnc(C(F)(F)F)c2)c1,34.2%
11,O=C(Nc1ccc2ccccc2c1)c1cc2ccccc2cc1O,59.8%
12,Cc1ccc(-c2nc3nc(-c4ccccc4)nc(N4CCN(S(=O)(=O)c5ccccc5)CC4)c3o2)cc1,89.2%
13,Cn1cc(C2=C(c3cccc4ccccc34)C(=O)NC2=O)c2cc(Br)ccc21,94.9%
14,CC[C@@H]1NC(=O)[C@H]([C@H](O)[C@H](C)C/C=C/c2ccc(CN3C(=O)C(C)=C(C)C3=O)cc2)N(C)C(=O)[C@H](C(C)C)N(C)C(=O)[C@H](CC(C)C)N(C)C(=O)[C@H](CC(C)C)N(C)C(=O)[C@@H](C)NC(=O)[C@H](C)NC(=O)[C@H](CC(C)C)N(C)C(=O)[C@H](C(C)C)NC(=O)[C@H](CC(C)C)N(C)C(=O)CN(C)C1=O,68.6%
15,O=C1/C(=C/c2ccc(F)c(F)c2)CN(C(=O)C(Cl)Cl)C/C1=C\c1ccc(F)c(F)c1,-84.5% (active)
16,O=C1C(c2c[nH]c3ccccc23)=C(c2coc3cc(Br)ccc23)C(=O)N1O,85.2%
17,CC1=CC(C)(C)NC(=S)N1c1ccc(Cl)cc1,96.4%
18,O=C1/C(=C/c2ccccc2)CN(C(=O)C(Cl)Cl)C/C1=C\c1ccccc1,-25.1% (active)
19,CC(=O)N1N=C(c2ccc(Nc3nc(Nc4ccc(F)cc4)nc(Nc4ccc(Cl)cc4)n3)cc2)CC1c1ccc(N(C)C)cc1 (stereo not given),60.8%
20,CCCN1C(=O)/C(=c2\sc3n(c2=O)NC2C(N=3)N(CC)C(=O)N2CC)c2ccccc21 (stereo not given),38.9%
21,CONC1=Nc2cc(NC(N)=NCc3ccccc3)c(N(C)C3CCCCC3)cc2OC1,59.6%
22,Cc1c(CC(=O)OCCO)cc(-c2ccc(Cl)cc2)n1-c1ccccc1,104%
23,COc1cc(/C=C2\CCC/C(=C\c3cc(CN4CCCC4)c(O)c(OC)c3)C2=O)cc(CN2CCCC2)c1O,52.7%
24,Fc1ccccc1-c1cnn2cc(-c3ccccc3)cnc12,88%
25,CC(C)(C)c1cc(NC(=O)Nc2ccc(-c3cn4c(n3)sc3cc(OCCN5CCOCC5)ccc34)cc2)no1,48.3% and 37.5%
26,COc1ccc(/C=N/NC(=O)CN2CCN(c3cc4c(cc3F)c(=O)c(C(=O)O)cn4C3CC3)CC2)cc1O,95.5%
27,NNCCc1ccccc1,97.2%
28,CNC(=O)c1cc(Oc2ccc3nc(NC(=O)Nc4ccc(C(F)(F)F)cc4)sc3c2)ccn1,70.9%
29,CC1=C2[C@@H](CC1)[C@]1(C)O[C@@](C3CC3)(C[C@H]1OC(=O)CO)[C@H]2OC(=O)/C=C/c1ccccc1,100%
30,O=C(c1ccc(Nc2nccc(NCCCNc3ccnc4cc(Cl)ccc34)n2)cc1)N1CCCCC1,39.7%
